DENV2 CPE rescue – inhibitors of DENV2 cytopathic effect, primary screen, cell-based, plate reader, single concentration. CPE inhibition, % at 9.99 µM. hit rate 1.7% among 350,000. DENV2-infected cells, cytopathic effect rescue; in the data active = CPE inhibition above about 20%, passing the limit was not always enough; inconclusive = no clear call, values can overlap the other calls; tested in BHK-21 cells;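 also: 0% = median of neutral control wells and 100% = median of positive control wells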
RAD54 branch – inhibitors of human RAD54 branch migration, primary screen, biochemical, fluorescence, single point; RAD54 Holliday junction branch migration, FAM/BHQ fluorescence; inhibition, % at 10.4 µM; hit rate 0.14% among 360,000; DNA repair and recombination protein RAD54-like (Homo sapiens), Q92698;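 active = mean normalized replicate activity at least 40 and at least half of replicates scoring 40 or more; inconclusive = only one of the two criteria met; inactive = mean below 40 and under half of replicates reaching 40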;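 also: 0% = median of neutral control wells and 100% = median of positive control wells; inhibitors cause a drop in the FAM fluorescence signal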
Target sequence (Q92698 whole entry, looked up): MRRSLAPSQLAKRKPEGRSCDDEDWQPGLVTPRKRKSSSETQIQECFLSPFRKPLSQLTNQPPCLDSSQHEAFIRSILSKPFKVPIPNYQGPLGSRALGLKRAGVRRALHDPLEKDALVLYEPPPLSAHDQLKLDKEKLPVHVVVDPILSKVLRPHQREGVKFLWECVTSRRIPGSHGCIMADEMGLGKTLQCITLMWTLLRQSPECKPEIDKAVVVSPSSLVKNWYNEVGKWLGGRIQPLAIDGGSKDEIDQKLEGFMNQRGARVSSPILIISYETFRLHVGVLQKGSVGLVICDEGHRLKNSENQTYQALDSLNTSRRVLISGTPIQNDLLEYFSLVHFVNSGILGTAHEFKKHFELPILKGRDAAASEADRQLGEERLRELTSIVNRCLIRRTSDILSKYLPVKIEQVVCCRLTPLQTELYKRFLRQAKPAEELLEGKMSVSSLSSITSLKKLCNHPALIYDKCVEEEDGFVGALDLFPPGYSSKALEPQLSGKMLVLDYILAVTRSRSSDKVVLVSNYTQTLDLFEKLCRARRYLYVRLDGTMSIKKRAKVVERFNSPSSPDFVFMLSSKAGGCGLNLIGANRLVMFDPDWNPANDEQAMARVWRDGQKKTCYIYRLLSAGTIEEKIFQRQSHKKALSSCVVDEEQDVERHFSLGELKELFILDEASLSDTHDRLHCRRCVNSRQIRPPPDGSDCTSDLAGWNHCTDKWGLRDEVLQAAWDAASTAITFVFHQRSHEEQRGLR
INS-1E GSIS act – GLuc luminescence reporter in INS-1E cells, primary screen for activators of glucose-dependent secretion of insulin; hit rate 0.61% among 370,000; activation, % at 16.6 µM; INS-1E GLuc reporter insulin secretion, 2-3 h;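 active = lowest replicate activation of at least 40%, so every replicate reaches that level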;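 also: 0% = median of neutral control wells and 100% = median of IBMX positive control wells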
RAD52 inh – RAD52 DNA annealing inhibitors, primary screen, biochemical, FRET, single point, set 2. inhibition, % at 18.7 µM. DNA repair protein RAD52 homolog (Homo sapiens), P43351. recombinant RAD52 DNA annealing, FRET fluorescence. hit rate 0.46% among 360,000;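 active = every replicate showing at least 50% inhibition; inconclusive = mean inhibition at least 50% but not in every replicate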
MLL AF4-AF9 inh – inhibitors of AF4 peptide binding to AF9, primary screen, biochemical, AlphaScreen, biotin-AF4 peptide, FLAG-AF9, single point. inhibition, % at 10 µM. hit rate 0.47% among 350,000. AID 651704, 2012. Protein AF-9 (Homo sapiens), P42568;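 active = every replicate reaching a set inhibition limit, whatever the replicate mean, cut at about 25% in these data; inconclusive = mean inhibition reaches that limit but some replicates miss it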;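 also: 0% = plate neutral control median and 100% = total signal loss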
dFosB activator – activators of delta FosB homodimer, primary screen, biochemical, fluorescence polarization, TAMRA-CDK5 oligo, single point; Protein FosB (Mus musculus), P13346; purified delta FosB; percent of positive-control signal above neutral wells; activation, % at 25 µM; hit rate 0.99% among 340,000; AID 493131, 2011;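 active = mean activation above about 17%, with every replicate also reaching it, limit read from the data, passing the limit was not always enough; inconclusive = only one of the two conditions met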
The depositor's hits bear a star; ? = inconclusive; · = not tested or not shown; ! = not confirmed by another sample. The list is not random: actives were taken first. Their share in the collection is about 3.1%.

SMILES	DENV2 CPE rescue	RAD54 branch	INS-1E GSIS act	RAD52 inh	MLL AF4-AF9 inh	dFosB activator
CCCN1C[C@@H](C)[C@@H](OC)CN(C)C(=O)c2cc(NC(=O)Nc3cccc(OC)c3)ccc2OC[C@@H]1C	·	·	-6	·	·	·
CCOc1ccc(/C=C2/Sc3ccc(C(=O)NCC4CCCO4)cc3N(C)C2=O)cc1OC (stereo not drawn)	2	6	40*	-14	6	-11
C[C@H]1CN([C@@H](C)CO)S(=O)(=O)c2ccc(C#Cc3ccc(F)cc3)cc2O[C@@H]1CN(C)C(=O)CN(C)C	8	7	10	65*	19	·
CCN(CC)c1ccc(C(=O)NNC(=O)CCl)cc1	-3	11	-8	-20	4	6
CCCCC[C@H](C)N1C[C@@H](COCc2ccccc2)Oc2cc(N3CC[C@H](N(C)C)C3)ccc2S1(=O)=O	61*	·	-6	-11	2	·
CC(C)NC(=O)Nc1ccc2c(c1)C(=O)N([C@H](C)CO)C[C@H](C)[C@@H](CN(C)S(=O)(=O)c1cccs1)OCCCC[C@H](C)O2	0	-5	-1	-59	-1	·
Cc1cc(C(=O)Nc2cccc3c2O[C@H](CN(C)Cc2ccc(-c4ccccc4)cc2)[C@@H](C)CN([C@@H](C)CO)C3=O)n(C)n1	-9	-11	-14	-1	-4	·
COc1cc(NC(=O)c2c(-c3ccccc3Cl)noc2C)c2ncccc2c1	1	2	51*	0	8	-8
COc1ccccc1-c1ccccc1[C@@H]1[C@@H](C#N)N(C(=O)C2CCC2)[C@@H]1CO	44*	·	3	-15	6	·
Cc1noc(C)c1S(=O)(=O)Nc1ccc2c(c1)C(=O)N([C@H](C)CO)C[C@@H](C)[C@H](CN(C)S(=O)(=O)c1ccc(F)cc1)OCCCC[C@@H](C)O2	-7	-8	-13	59*	1	·
COc1ccc2c3c(n(C)c2c1)[C@H](CO)N(Cc1nccs1)CC31CCN(C)CC1	10	·	18	·	·	·
O=c1c2cc(Br)ccc2[nH]c(=S)n1Cc1cccnc1	·	-4	·	·	·	43*
CCC(=O)N1[C@H](CO)[C@@H]2c3ccccc3N(C(=O)c3ccc4c(c3)OCO4)C[C@@H]21	?	-1	7	-5	-3	·
COc1ccc(C2CC(c3cccs3)=NN2C(=O)c2ccccc2)cc1OC (stereo not drawn)	5	-3	5	-7	14	-8
Cc1noc(C)c1NC(=O)Nc1ccc2c(c1)C(=O)N([C@@H](C)CO)C[C@H](C)[C@H](CN(C)C(=O)NC(C)C)OCCCC[C@H](C)O2	2	-4	15	7	-1	·
COC(=O)[C@]12CCCCC=C1N(CCC1=CCCCC1)C(=O)[C@H](CC(=O)NCc1ccc(OC)c(OC)c1)C2	4	·	-15	-10	0	·
O=C(Nc1ccc2cccnc2c1)c1ccc(Br)cc1	-4	-2	·	-13	0	-12
O=[N+]([O-])c1cccc(-c2nnc3ccc4ccccc4n23)c1	·	4	55*	·	·	-13
C[C@@H]1CN([C@H](C)CO)C(=O)c2cc(NC(=O)NC3CCCCC3)ccc2O[C@@H](C)CCCCO[C@H]1CN(C)C(=O)Nc1ccc2c(c1)OCO2	101*	2	-4	·	·	·
CCOc1ccc(-c2c(C(=O)N/N=C/c3ccc(C)cc3)nnn2-c2nonc2N)cc1	-1	·	-10	-8	-2	34*
C[C@H](O)C#Cc1cnc2c(c1)C(=O)N([C@H](C)CO)C[C@H](C)[C@H](CN(C)Cc1ccccn1)O2	-7	4	16	4	-1	·
COc1ccc(CN(C)C[C@@H]2OCCCC[C@H](C)Oc3ccc(NC(=O)Nc4ccc(C(F)(F)F)cc4)cc3C(=O)N([C@@H](C)CO)C[C@H]2C)cc1	-5	12	-6	52*	9	·
O=[N+]([O-])c1cnn2cc(Br)cnc12	-3	-2	45*	10	-2	3
Cn1cccc1C(=O)OCC(=O)NC(=O)c1ccc(Cl)cc1	26*	-10	13	-13	4	7
CCS(=O)(=O)N1CCCCN2[C@H](C1)[C@H](c1ccc(-c3cccc(C#N)c3)cc1)[C@@H]2CO	-12	-3	8	-24	4	·
SMILES	DENV2 CPE rescue	RAD54 branch	INS-1E GSIS act	RAD52 inh	MLL AF4-AF9 inh	dFosB activator
CCC(=O)N1[C@H](CN(C)C(C)=O)[C@@H](c2ccc(-c3cccc(F)c3)cc2)[C@@H]1CO	17	-3	-1	·	·	·
C[C@H](CO)N1C[C@H](C)[C@@H](CN(C)C(=O)C2CCC2)Oc2ncc(C3=CCCC3)cc2C1=O	3	-4	-2	-8	-3	·
C[C@@H](NC(=O)C[C@H]1C[C@@H]2c3cc(NC(=O)Nc4ccccc4F)ccc3O[C@@H]2[C@@H](CO)O1)c1ccccc1	4	-1	-16	15	6	·
C[C@H](CO)N1C[C@H](C)[C@@H](CN(C)Cc2cncnc2)Oc2ncc(C#CC3CCCCC3)cc2C1=O	-7	-13	-13	9	4	·
CCNC(=O)C1(C)CCCN1Cc1cccc(C(F)(F)F)c1 (stereo not drawn)	-4	-9	44*	-9	2	·
CC(C)NC(=O)N1Cc2cc(C(=O)NC3CCC3)nc(-c3cccc(-c4cccnc4)c3)c2[C@@H]1CCO	30*	·	-25	-3	3	·
CCN1CCC(N2CCN(c3ccc(F)cc3)CC2)CC1	28*	-6	15	-1	0	-4
COc1ccc(NS(=O)(=O)c2cccs2)cn1	24*	-13	-1	-12	1	-11
Cc1ccc(S(=O)(=O)N[C@H]2CC[C@@H](CCNC(=O)c3ccc4c(c3)OCO4)O[C@@H]2CO)cc1	-8	-4	-7	5	2	·
COCCNC(=O)C1(C)CCN(C(=O)c2cc(C(C)(C)C)nn2C)C1 (stereo not drawn)	38*	-3	6	-14	-3	·
C[C@@H]1CCCCO[C@H](CN(C)S(=O)(=O)c2cccs2)[C@H](C)CN([C@@H](C)CO)C(=O)c2cc(NC(=O)c3ccccc3)ccc2O1	3	4	-2	·	·	·
COc1cc(/C=C2/SC(=S)N(C)C2=O)ccc1OC(=O)c1ccco1	-3	·	-7	-80	1	-3
Cn1cnc([N+](=O)[O-])c1NC(C)(C)C	·	-3	·	·	·	1
C[C@@H]1CCCCO[C@H](CN(C)C(=O)c2ccncc2)[C@@H](C)CN([C@@H](C)CO)C(=O)c2cc(NS(C)(=O)=O)ccc2O1	-2	-1	6	2	-2	·
c1cn2cc(-c3ccc(CN4CCOCC4)cc3)ccc2n1	-17	-3	55*	-27	2	·
Cc1noc(C)c1NC(=O)N(C)C[C@H]1Oc2c(NC(=O)C3CC3)cccc2C(=O)N([C@H](C)CO)C[C@H]1C	24*	4	24	-7	-3	·

Assay outcomes: PubChem, Broad Institute
